Measurements from PubChem BioAssay AID1159580 (chemical genetic matrix, 2015).
The whole screen tested about 5,500 compounds, of which about 2,000 (36%) were called active. Inconclusive results (about 18%) are left out. Rule as the data show it: active = normalized growth mostly below about 0.91 (no sharp cut-off); inconclusive = no clear call, values can overlap the other calls; inactive = mostly above about 0.92. This is one part of the list.

Test: chemical genetic growth profiling, strain panel (AID 1159580);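 also: tested at 20 µM; growth read once vehicle control cultures reached saturation at 30 °C; 1 = growth at the plate median or of vehicle wells; lower values mean less growth of the strain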
Conditions: S. cerevisiae deletion strains, growth OD

Measured: normalized growth

O=C(/C=C/c1ccccc1)c1ccc(O)cc1O
active: locus YAL021C, strain ccr4, active compounds read low 0.0748 | locus YAL026C, strain drs2, active compounds read low 0.0615 | locus YAL030W, strain snc1, active compounds read low 0.0587 | locus YBL061C, strain skt5, active compounds read low 0.066 | locus YBR009C, strain hhf1, active compounds read low 0.0651 | locus YBR023C, strain chs3, active compounds read low 0.0637 | locus YBR171W, strain sec66, active compounds read low 0.0801 | locus YBR231C, strain swc5, active compounds read low 0.062 | locus YBR279W, strain paf1, active compounds read low 0.0608 | locus YCL011C, strain gbp2, active compounds read low 0.0582 | locus YCL016C, strain dcc1, active compounds read low 0.0631 | locus YCL061C, strain MRC1, active compounds read low 0.0667 | locus YCL069W, strain vba3, active compounds read low 0.0608 | locus YCR088W, strain abp1, active compounds read low 0.0623 | locus YDL005C, strain med2, active compounds read low 0.0755 | locus YDL040C, strain nat1, active compounds read low 0.0609 | locus YDR001C, strain nth1, active compounds read low 0.0596 | locus YDR069C, strain doa4, active compounds read low 0.0834 | locus YDR137W, strain rgp1, active compounds read low 0.0879 | locus YDR159W, strain sac3, active compounds read low 0.0941 | locus YDR195W, strain ref2 0.114 | locus YDR297W, strain sur2, active compounds read low 0.0595 | locus YDR334W, strain swr1, active compounds read low 0.0664 | locus YDR335W, strain msn5, active compounds read low 0.0605 | locus YDR392W, strain spt3, active compounds read low 0.0975 | locus YEL003W, strain gim4, active compounds read low 0.0559 | locus YEL037C, strain rad23, active compounds read low 0.059 | locus YEL061C, strain CIN8 (second series), active compounds read low 0.0607 | locus YER015W, strain faa2, active compounds read low 0.0634 | locus YER016W, strain bim1, active compounds read low 0.0613 | locus YER111C, strain swi4, active compounds read low 0.0739 | locus YER155C, strain BEM2 (second series), active compounds read low 0.0936 | locus YFR010W, strain ubp6, active compounds read low 0.0802 | locus YGL167C, strain pmr1, active compounds read low 0.0759 | locus YGL173C, strain kem1, active compounds read low 0.0714 | locus YGL227W, strain vid30, active compounds read low 0.0642 | locus YGL240W, strain doc1, active compounds read low 0.0905 | locus YGL253W, strain hxk2, active compounds read low 0.054 | locus YHR013C, strain ard1, active compounds read low 0.122 | locus YHR027C, strain rpn1, active compounds read low 0.0687 | locus YHR030C, strain SLT2, active compounds read low 0.101 | locus YHR079C, strain IRE1, active compounds read low 0.113 | locus YHR142W, strain chs7, active compounds read low 0.0687 | locus YJL092W, strain hpr5, active compounds read low 0.0609 | locus YJL095W, strain BCK1 (second series), active compounds read low 0.0568 | locus YJL095W, strain BCK1, active compounds read low 0.131 | locus YJL115W, strain asf1, active compounds read low 0.0751 | locus YJL129C, strain trk1, active compounds read low 0.0857 | locus YJL154C, strain vps35, active compounds read low 0.0627 | locus YJL164C, strain tpk1, active compounds read low 0.0619 | locus YJL166W, strain qcr8, active compounds read low 0.0694 | locus YJL187C, strain SWE1, active compounds read low 0.0592 | locus YJR066W, strain TOR1, active compounds read low 0.000815 | locus YKL160W, strain elf1, active compounds read low 0.0634 | locus YKR026C, strain gcn3, active compounds read low 0.0638 | locus YKR091W, strain srl3, active compounds read low 0.0604 | locus YLL001W, strain dnm1, active compounds read low 0.059 | locus YLL026W, active compounds read low 0.0586 | locus YLL041C, strain sdh2, active compounds read low 0.063 | locus YLR027C, strain aat2, active compounds read low 0.0578 | locus YLR113W, strain HOG1, active compounds read low 0.216 | locus YLR221C, strain rsa3, active compounds read low 0.0573 | locus YLR258W, strain gsy2, active compounds read low 0.0645 | locus YLR262C, strain YPT6 (second series), active compounds read low 0.0856 | locus YLR320W, strain mms22, active compounds read low 0.0956 | locus YLR342W, strain FKS1, active compounds read low 0.064 | locus YLR357W, strain rsc2, active compounds read low 0.137 | locus YLR370C, strain arc18, active compounds read low 0.0633 | locus YLR384C, strain iki3, active compounds read low 0.0625 | locus YML120C, strain ndi1, active compounds read low 0.0602 | locus YMR058W, strain fet3, active compounds read low 0.0605 | locus YMR125W, strain sto1, active compounds read low 0.0837 | locus YMR129W, active compounds read low 0.061 | locus YMR205C, strain PFK2, active compounds read low 0.0908 | locus YMR231W, strain pep5, active compounds read low 0.0723 | locus YNL071W, strain lat1, active compounds read low 0.0616 | locus YNL183C, strain NPR1, active compounds read low 0.000882 | locus YNL209W, strain ssb2, active compounds read low 0.0674 | locus YNL248C, strain rpa49, active compounds read low 0.0717 | locus YNL322C, strain KRE1 (second series), active compounds read low 0.0685 | locus YNR049C, strain mso1, active compounds read low 0.0592 | locus YOR001W, strain rrp6, active compounds read low 0.0669 | locus YOR070C, strain gyp1, active compounds read low 0.0587 | locus YOR080W, strain dia2, active compounds read low 0.0676 | locus YOR083W, strain WHI5, active compounds read low 0.0633 | locus YOR106W, strain vam3, active compounds read low 0.0654 | locus YOR231W, strain MKK1, active compounds read low 0.108 | locus YOR265W, strain rbl2, active compounds read low 0.0582 | locus YOR270C, strain vph1, active compounds read low 0.0904 | locus YOR290C, strain snf2, active compounds read low 0.0728 | locus YPL051W, strain arl3, active compounds read low 0.0614 | locus YPL078C, strain atp4, active compounds read low 0.0665 | locus YPL106C, strain sse1, active compounds read low 0.102 | locus YPL240C, strain hsp82, active compounds read low 0.058 | locus YPL256C, strain CLN2, active compounds read low 0.118
